# Screening results deposited in PubChem by The Scripps Research Institute Molecular Screening Center.
# HTR5A ag = HTR5A agonists in luminescence cell assay, primary screen, counter-screen for OPRM1-OPRD1 heterodimer agonist project, full-deck HTS | cell-based | 5-hydroxytryptamine receptor 5A (Homo sapiens), P47898 | 340,000 tested, 0.61% active | AID 504692, 2011 | activation, % at 9.3 µM; in the data active = activation mostly above about 9.5%, no sharp cut-off; inactive = mostly below about 7.6%;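 also: 0% = cells with vehicle only and 100% = reference agonist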
# OPRM1-OPRD1 inv = inverse agonists of MOR-DOR heterodimerization, primary screen, cell-based, luminescence; 340,000 tested, 0.21% active; AID 504357, 2011; inhibition, % at 9.3 µM; cell-based MOR-DOR heterodimer luminescence, inverse agonism; Mu-type opioid receptor (Homo sapiens) + Delta-type opioid receptor (Homo sapiens), …; in the data active = inhibition above about 22%, passing the limit was not always enough;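 also: 0% = cells with DMSO and 100% = wells without cells with DMSO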
# Target sequence (P35372 whole entry, looked up): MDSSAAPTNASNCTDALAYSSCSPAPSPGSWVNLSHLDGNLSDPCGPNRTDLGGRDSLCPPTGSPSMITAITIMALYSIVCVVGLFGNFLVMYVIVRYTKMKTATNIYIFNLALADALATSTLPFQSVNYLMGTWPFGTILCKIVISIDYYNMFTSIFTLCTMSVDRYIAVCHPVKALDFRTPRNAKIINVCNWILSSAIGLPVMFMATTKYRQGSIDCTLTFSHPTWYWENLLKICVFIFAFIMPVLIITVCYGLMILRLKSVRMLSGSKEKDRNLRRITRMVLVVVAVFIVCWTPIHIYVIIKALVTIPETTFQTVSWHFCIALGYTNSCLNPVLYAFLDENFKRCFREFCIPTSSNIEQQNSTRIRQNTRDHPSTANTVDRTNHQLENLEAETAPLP
# Target sequence (P41143 whole entry, looked up): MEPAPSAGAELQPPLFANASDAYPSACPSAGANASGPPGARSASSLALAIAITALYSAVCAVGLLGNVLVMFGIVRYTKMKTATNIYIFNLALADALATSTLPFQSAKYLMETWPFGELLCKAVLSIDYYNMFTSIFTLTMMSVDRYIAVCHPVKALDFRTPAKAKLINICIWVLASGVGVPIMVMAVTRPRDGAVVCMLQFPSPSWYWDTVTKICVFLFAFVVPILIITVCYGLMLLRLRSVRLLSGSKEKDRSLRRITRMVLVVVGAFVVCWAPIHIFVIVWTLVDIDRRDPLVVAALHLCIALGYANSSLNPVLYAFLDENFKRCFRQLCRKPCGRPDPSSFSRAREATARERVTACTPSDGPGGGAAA
# MOR-DOR ag = agonists of OPRM1-OPRD1 heterodimerization, primary screen, cell-based, luminescence; Mu-type opioid receptor (Homo sapiens) + Delta-type opioid receptor (Homo sapiens), …; cells; activation, % at 9.3 µM; 340,000 tested, 0.3% active; AID 504326, 2011; in the data active = activation above about 18%;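 also: 0% = vehicle-treated cells and 100% = reference agonist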
# HTR5A inv ctr = HTR5A inverse agonists in luminescence cell assay, primary screen, counter-screen for OPRM1-OPRD1 heterodimer inverse agonist project, full-deck HTS | 5-hydroxytryptamine receptor 5A (Homo sapiens), P47898 | HTR5A cell line, inverse agonism | inhibition, % at 9.3 µM | 340,000 tested, 0.083% active; in the data active = inhibition mostly above about 23%, no sharp cut-off; inactive = mostly below about 18%;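 also: 0% = cells with DMSO and 100% = no-cell wells with DMSO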
# Numbers without * were called inactive. A selection: hits, their analogues and other compounds. The true share with any hit is near 1.1%.
SMILES,HTR5A ag,OPRM1-OPRD1 inv,MOR-DOR ag,HTR5A inv ctr
CN(c1ccc(OCC(=O)NC2CCC(O)CC2)cc1)S(=O)(=O)c1ccc(Cl)cc1 (configuration not stated),0,10,-2,-1
O=C(NCc1ccc2c(c1)OCO2)c1nc(S(=O)(=O)Cc2ccccc2)ncc1Cl,2,27,-5,-6
CC1N(O)C(c2ccc(Cl)cc2Cl)N(O)C1(C)C (configuration not stated),-1,5,-1,-22
COc1ccc(CC(=O)Nc2cccc(-c3nnc(-c4ccc(C)cc4)o3)c2)cc1OC,17*,-113,20*,-38
Cc1cccc(NC(=S)N/N=C2/CCCCc3ccccc32)c1,-12,16,-3,43
S=C(NNc1ccnc2cc(Cl)ccc12)Nc1ccccc1Cl,2,-23,5,-29
CCN1CCN(c2cc(C)c3cc(NC(=S)N4CCCC(C)C4)ccc3n2)CC1 (configuration not stated),-3,-2,0,-6
COc1ccc(-n2nnnc2-c2cccnc2)cc1,10*,-17,3,-20
Cc1cc(C)c2nc(-c3ccncc3)cc(C(=O)N3CCN(Cc4ccccc4Cl)CC3)c2c1,13*,1,0,-10
CC(C)[C@H](NC(=O)C1CCN(S(=O)(=O)c2ccc(F)cc2)CC1)C(=O)NCc1ccco1,-2,10,-2,-21
COc1ccc(CCNC(=O)COC(=O)Cn2cnc3c2c(=O)n(C)c(=O)n3C)cc1,4,11,-3,23
N#Cc1c(C(F)(F)F)cc(-c2ccccc2Cl)[nH]c1=O,12*,-5,1,-20
CCN(CC)CC(=O)Nc1sc2c(c1C(=O)c1ccccc1OC)CCC2,11*,-16,4,-29
COc1ccc(OC)c(NC(=O)C(C)OC(=O)c2cc3ccccc3[nH]2)c1 (configuration not stated),-1,-23,4,3
CC(CNc1nc2ccc(Cl)cc2n2cnnc12)c1ccccc1 (configuration not stated),-2,-11,2,8
CCOC(=O)C1(Cc2cccc(OC)c2)CCCN(Cc2c(C)nn(C(C)C)c2C)C1 (configuration not stated),-7,-3,1,7
CC(NC(C)c1ccccc1Cl)C(=O)Nc1cccc(S(=O)(=O)N2CCCCC2)c1 (configuration not stated),-3,1,0,8
CCCCS(=O)(=O)/C=C\C=C/S(=O)(=O)CCCC,3,37*,-7,-7
COc1cc2c(cc1NC(=O)C(C)N1CCN(S(=O)(=O)c3ccc(C)c(C)c3)CC1)oc1ccccc12 (configuration not stated),-1,5,-1,2
Nc1ccc2nn(-c3ccccc3)nc2c1,12*,-51,10,-31
CCOC(=O)C1CCN(c2ccc([N+](=O)[O-])cc2)CC1,13*,14,-3,-1
COc1ccc(NS(=O)(=O)c2cccc3cccnc23)cc1,3,11,-2,-23
COc1cc(C(=O)Nc2nc(-c3cc(C)ccc3C)c(C)s2)ccc1OCC(=O)Nc1ccc(F)cc1,7,-9,2,-11
Cc1cccc(NC(=O)COC(=O)COc2ccc3c(c2)CCC3)c1,1,-11,3,3
O=C(COc1ccccc1)NS(=O)(=O)c1ccc(Cl)cc1,12*,9,-2,-10
SMILES,HTR5A ag,OPRM1-OPRD1 inv,MOR-DOR ag,HTR5A inv ctr
CCN(c1ccc(C)cc1C)S(=O)(=O)c1nnc(NC(=O)C(C)(C)C)s1,9.9*,-27,6,-38
CC(C)c1ccc(OCC(=O)NNC(=S)NC(=O)c2cccs2)c(Br)c1,12*,16,-3,1
CCCOc1ccc(-c2c(C(=O)N/N=C/c3ccc(C)o3)nnn2-c2nonc2N)cc1,9.8*,-101,19*,-37
Cc1ccc(C)c(N2CCN(C(=O)c3ccc4nsnc4c3)CC2)c1,3,-29,6,-4
COc1ccccc1NC(=O)NC1(C(=O)N2CCCCC2)CCCCC1,2,-4,0,-11
CC(C)(C)C1CCc2sc(C(=O)NNC(=O)CCl)cc2C1 (configuration not stated),57*,-197,38*,-163
C=CCN(C(=O)CC(NC(C)=O)c1ccccc1)c1nc(-c2ccc(S(C)(=O)=O)cc2)cs1 (configuration not stated),-1,6,-1,-13
CN(C)c1ccc(C(=O)/C=C/c2cccnc2)cc1,9.2*,13,-3,-34
